Measured values taken from PubChem BioAssay (NCI).
About 83,000 compounds went through this panel and 20% of them were active in at least one assay; those are over-represented in the sample as a whole.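 Single-dose data. Exposure time 48 hours. Values below 10 considered active.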 A number with no mark means an inactive call. Calls of active or inactive are those of the source.

These molecules were tested on HL-60(TB) leukemia (assay: NCI-60 one-dose screen, 48 h (100 = growth as untreated, 0 = no growth, -100 = all killed)). Conditions: 10 µM unless noted.

Structure (SMILES) | growth
CSc1nc(N)n2nccc2n1 | 106%
Cc1cc(-c2cc(O)ccc2Cl)cc2nnc(Nc3ccc(OCCN4CCCC4)cc3)nc12 | -63.5% (active)
CC(=O)OC[C@]12CC[C@H]3[C@@H](C[C@H]4O[C@]45CC=CC(=O)[C@]35C)[C@]1(O)CC[C@@]2(O)[C@@](C)(O)C1CC(C)=C(C)C(=O)O1 (stereo not given in full) | -11.8% (active)
C(=C\c1n(Cc2ccc3ccccc3c2)c(-c2ccccc2)c(-c2ccccc2)[n+]1Cc1ccc2ccccc2c1)/c1ccccc1 | -42% (active)
COc1cccc(/C=C2\SC(N3CCN(c4ccccn4)CC3)=NC2=O)c1 | 95.5%
COc1ccc(/C=C/C(=O)c2ccc(NC(=O)CSc3nc4c([nH]3)c(=O)n(C)c(=O)n4C)cc2)cc1OC | 99.5%
O=C(O)CSCC(=O)Nc1cc(C(F)(F)F)ccc1Cl | 102%
OCC(CO)(CCl)CCl | 96.3%
COc1ccc(Cl)cc1Nc1nc(C(F)(F)F)ccc1C(=O)NN | 23.3%
NNc1c2ccccc2nc2ccccc12 | 9.09% (active)
NC(=NCCCC1(c2ccccc2)CCCC1)Nc1ccc(Cl)cc1 | 77.2%
CCN1CCN(c2cc(C)nc(N(CCCNc3ccnc4cc(Cl)ccc34)Cc3ccc4c(c3)OCO4)n2)CC1 | -67.3% (active)
Cc1nnc(Nc2ccc(NC(=O)Nc3ccc(Cl)cc3)cc2)c2ccccc12 | -34.8% (active)
CCOC(=O)c1c2c(cn1Cc1ccccc1)-c1oncc1CC2 | 98.6%
Cc1oc2ccc(O)c(CN3CCCCCC3)c2c1C(=O)Nc1ccc(C(F)(F)F)cc1 | 83%
C=C1C(=O)O[C@H]2[C@H]1CC/C(COC(=O)c1ccccc1)=C\CC[C@@]1(C)O[C@@H]21 | -59.5% (active)
O=C(CN(C1CCCCC1)C1CCCCC1)Nc1ccc(S(=O)(=O)c2ccc(NC(=O)CN(C3CCCCC3)C3CCCCC3)cc2)cc1 | -39.3% (active)
COc1cc(NC(=O)SC2=NCCS2)cc(OC)c1 | 90.5%

Structure (SMILES) | growth
COC1=CC=CC2(OC)C3(O)CCCc4cccc(c43)N3C(=O)COC132 (stereo not given) | 98.6%
O=S(=O)(NCCCNc1nccc(-c2c(-c3cccc(F)c3)nc3sccn23)n1)c1cccc2ccccc12 | 53.9%
CCCCCCCCCCCCCCCC[N+]1(C)CCOCC1 | -59.5% (active)
C=C(C)[C@@H]1CC[C@]2(C(=O)OC)CC[C@]3(C)[C@H](CC[C@@H]4[C@@]5(C)CC/C(=N\OCCC(=NCCC#N)NOCCC#N)C(C)(C)[C@@H]5CC[C@]43C)[C@@H]12 | 0.897% [100 µM] (active)
COc1cc(-c2nc3ccccc3s2)ccc1OCc1nc2n(n1)S(=O)(=O)c1ccccc1N2C | 79.2%
Nc1n[nH]c2cccc(C#Cc3cccc(NC(=O)c4cc(N5CCOCC5)cc(C(F)(F)F)c4)c3)c12 | 10.6%
CC[C@H]1OC(=O)[C@H](C)[C@@H](O[C@H]2C[C@@](C)(OC)[C@@H](O)[C@H](C)O2)[C@H](C)[C@@H](O[C@@H]2O[C@H](C)C[C@H](N(C)C)[C@H]2O)[C@](C)(OC)C/C(C)=C2/O[C@@]1(C)C=C2C | 41.4%
CC(C)(C)c1ccc(C(O)CCCN2CCC(C(O)(c3ccccc3)c3ccccc3)CC2)cc1 (stereo not given) | -51.9% (active)
N#Cc1c(-c2ccc(Cl)cc2)csc1NC(=O)Nc1cccc(C(F)(F)F)c1 | -13% (active)
CC(=O)O[C@@]12CO[C@@H]1C[C@H](O)[C@@]1(C)C(=O)[C@H](O)C3=C(C)[C@@H](OC(=O)[C@H](O)[C@@H](NC(=O)OC(C)(C)C)c4ccccc4)C[C@@](O)([C@@H](OC(=O)c4ccccc4)C12)C3(C)C (stereo not given in full) | -12.9% (active)
CCCOC(=O)C1(O)CCCC1 | 107%
Cc1ccc(/C=C(\C#N)c2cc3ccccc3[nH]2)cc1 | 22.8%
Cn1cc(-c2csc(-c3c[nH]c4ccccc34)n2)c2cnccc21 | -30.2% (active)
CC(=O)c1nc2ccccc2n1CCN1CCN(C)CC1 | 8.01% (active)
Cc1cc2cc3cc(C)c(N(C)C)cc3[n+](C)c2cc1N(C)C | 47%
Cc1ccc(NC(=O)c2cc(-c3nc4ccccc4s3)c(=O)n(NS(=O)(=O)c3ccc(Cl)cc3)c2N)cc1 | 101%
CN1/C(=C\C=C\C2=[N+](C)c3ccccc3C2(C)C)C(C)(C)c2ccccc21 | -22.5% (active)
